According to PubChem BioAssay AID1159580 (chemical genetic matrix, 2015):
“And” between values parts separate entries of the source, which are not always exact repeats. Equal values may be shown once. Screen size: about 5,500 compounds; about 2,000 (36%) were called active. Not shown: some 18% with an inconclusive outcome. No stated cut-off is given here; in the data, active means normalized growth mostly below about 0.91 (no sharp cut-off); inconclusive means no clear call, values can overlap the other calls; inactive means mostly above about 0.92. Some of the results follow.

Test: chemical genetic growth profiling, strain panel (AID 1159580);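 further: tested at 20 µM; growth read once vehicle control cultures reached saturation at 30 °C; 1 = growth at the plate median or of vehicle wells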
Conditions: S. cerevisiae deletion strains, growth OD

Measured: normalized growth

CC[C@@]1(C2O[C@@H](C3O[C@@](O)(CC)[C@H](C)C[C@@H]3C)C[C@@H]2C)CC[C@H]([C@]2(C)CCC3(C[C@H](O)[C@@H](C)[C@@H]([C@H](C)[C@@H](OC)[C@H](C)C(=O)O)O3)O2)O1 (stereo not given in full)
inactive: locus YAL013W, strain DEP1, stronger effect = lower value 0.998 | locus YAL021C, strain ccr4, stronger effect = lower value 0.924 | locus YAL030W, strain snc1, stronger effect = lower value 1.03 | locus YBL061C, strain skt5, stronger effect = lower value 1.04 | locus YBR009C, strain hhf1, stronger effect = lower value 1.02 | locus YBR021W, strain FUR4, stronger effect = lower value 1.05 | locus YBR023C, strain chs3, stronger effect = lower value 1.03 | locus YBR171W, strain sec66, stronger effect = lower value 0.974 | locus YBR229C, strain ROT2, stronger effect = lower value 1.03 | locus YBR231C, strain swc5, stronger effect = lower value 1.06 | locus YBR279W, strain paf1, stronger effect = lower value 1.03 | locus YCL011C, strain gbp2, stronger effect = lower value 0.991 | locus YCL016C, strain dcc1, stronger effect = lower value 1.02 | locus YCL029C, strain bik1, stronger effect = lower value 0.982 | locus YCL069W, strain vba3, stronger effect = lower value 0.998 | locus YCR088W, strain abp1, stronger effect = lower value 0.966 | locus YDL005C, strain med2, stronger effect = lower value 1.06 | locus YDL035C, strain GPR1, stronger effect = lower value 1.04 | locus YDL040C, strain nat1, stronger effect = lower value 1.03 | locus YDL074C, strain BRE1, stronger effect = lower value 0.994 | locus YDL101C, strain DUN1, stronger effect = lower value 0.99 | locus YDL134C, strain PPH21, stronger effect = lower value 1.05 | locus YDL185W, strain tfp1, stronger effect = lower value 0.96 | locus YDL192W, strain arf1, stronger effect = lower value 0.999 | locus YDR001C, strain nth1, stronger effect = lower value 0.972 | locus YDR069C, strain doa4, stronger effect = lower value 1.03 | locus YDR101C, strain arx1, stronger effect = lower value 1.01 | locus YDR159W, strain sac3, stronger effect = lower value 1.02 | locus YDR162C, strain NBP2, stronger effect = lower value 1.01 | locus YDR195W, strain ref2 1.04 | locus YDR297W, strain sur2, stronger effect = lower value 1.04 | locus YDR318W, strain mcm21, stronger effect = lower value 0.98 | locus YDR334W, strain swr1, stronger effect = lower value 0.987 | locus YDR335W, strain msn5, stronger effect = lower value 1.02 | locus YDR388W, stronger effect = lower value 1.01 | locus YDR392W, strain spt3, stronger effect = lower value 1.08 | locus YDR502C, strain sam2, stronger effect = lower value 0.983 | locus YEL003W, strain gim4, stronger effect = lower value 1 | locus YEL037C, strain rad23, stronger effect = lower value 1.01 | locus YEL061C, strain CIN8 (second series), stronger effect = lower value 1.01 | locus YEL061C, strain CIN8, stronger effect = lower value 0.99 | locus YER015W, strain faa2, stronger effect = lower value 1.01 | locus YER016W, strain bim1, stronger effect = lower value 1.01 | locus YER110C, stronger effect = lower value 1.01 | locus YER111C, strain swi4, stronger effect = lower value 1.04 | locus YER155C, strain BEM2 (second series), stronger effect = lower value 1.08 | locus YER155C, strain BEM2, stronger effect = lower value 0.999 | locus YER167W, strain BCK2, stronger effect = lower value 0.992 | locus YFR010W, strain ubp6, stronger effect = lower value 1.02 | locus YGL078C, strain dbp3, stronger effect = lower value 0.994 | locus YGL086W, strain mad1, stronger effect = lower value 1 | locus YGL167C, strain pmr1, stronger effect = lower value 1.05 | locus YGL173C, strain kem1, stronger effect = lower value 1.04 | locus YGL227W, strain vid30, stronger effect = lower value 1 | locus YGL240W, strain doc1, stronger effect = lower value 1.04 | locus YGL248W, strain PDE1, stronger effect = lower value 0.991 | locus YGL253W, strain hxk2, stronger effect = lower value 0.983 | locus YGR078C, strain PAC10, stronger effect = lower value 0.994 | locus YGR135W, strain pre9, stronger effect = lower value 0.971 | locus YGR252W, strain gcn5, stronger effect = lower value 0.976 | locus YHR013C, strain ard1, stronger effect = lower value 1.03 | locus YHR027C, strain rpn1, stronger effect = lower value 1.05 | locus YHR030C, strain SLT2, stronger effect = lower value 1.01 and 0.966 | locus YHR079C, strain IRE1 (second series), stronger effect = lower value 0.991 | locus YHR079C, strain IRE1, stronger effect = lower value 0.956 | locus YHR094C, strain hxt1, stronger effect = lower value 1.02 | locus YHR129C, strain ARP1, stronger effect = lower value 1 | locus YHR142W, strain chs7, stronger effect = lower value 0.966 | locus YHR200W, strain rpn10, stronger effect = lower value 0.986 | locus YIL066C, strain RNR3, stronger effect = lower value 1 | locus YIL073C, strain SPO22, stronger effect = lower value 0.915 | locus YIL125W, strain kgd1, stronger effect = lower value 0.993 | locus YIR030C, strain dcg1, stronger effect = lower value 1 | locus YJL092W, strain hpr5, stronger effect = lower value 0.973 | locus YJL095W, strain BCK1 (second series), stronger effect = lower value 1.04 | locus YJL095W, strain BCK1, stronger effect = lower value 0.972 and 0.975 | locus YJL115W, strain asf1, stronger effect = lower value 1.02 | locus YJL134W, strain LCB3, stronger effect = lower value 1.01 | locus YJL154C, strain vps35, stronger effect = lower value 0.963 | locus YJL164C, strain tpk1, stronger effect = lower value 0.993 | locus YJL166W, strain qcr8, stronger effect = lower value 1.04 | locus YJL168C, strain set2, stronger effect = lower value 1.03 | locus YJL187C, strain SWE1 (second series), stronger effect = lower value 0.98 | locus YJR043C, strain POL32, stronger effect = lower value 1.05 | locus YJR066W, strain TOR1, stronger effect = lower value 0.941 | locus YKL009W, strain mrt4, stronger effect = lower value 1 | locus YKL068W, stronger effect = lower value 0.998 | locus YKL085W, strain MDH1 (second series), stronger effect = lower value 0.942 | locus YKL085W, strain MDH1, stronger effect = lower value 0.942 | locus YKL160W, strain elf1, stronger effect = lower value 1.01 | locus YKL190W, strain CNB1, stronger effect = lower value 0.981 | locus YKR001C, strain vps1, stronger effect = lower value 1.03 | locus YKR026C, strain gcn3, stronger effect = lower value 0.979 | locus YKR091W, strain srl3, stronger effect = lower value 0.999 | locus YLL001W, strain dnm1, stronger effect = lower value 1.02 | locus YLL026W, stronger effect = lower value 1 | locus YLL041C, strain sdh2, stronger effect = lower value 1.01 | locus YLR027C, strain aat2, stronger effect = lower value 0.995 | locus YLR039C, strain RIC1, stronger effect = lower value 1.32 | locus YLR058C, strain SHM2, stronger effect = lower value 0.989 | locus YLR102C, strain apc9, stronger effect = lower value 1.02 | locus YLR113W, strain HOG1, stronger effect = lower value 0.947 | locus YLR221C, strain rsa3, stronger effect = lower value 0.988 | locus YLR258W, strain gsy2, stronger effect = lower value 1.03 | locus YLR262C, strain YPT6, stronger effect = lower value 1.07 | locus YLR268W, strain sec22, stronger effect = lower value 0.987 | locus YLR320W, strain mms22, stronger effect = lower value 1.02 | locus YLR330W, strain CHS5, stronger effect = lower value 0.994 | locus YLR342W, strain FKS1 (second series), stronger effect = lower value 1.05 | locus YLR342W, strain FKS1, stronger effect = lower value 1.01 | locus YLR357W, strain rsc2, stronger effect = lower value 1.01 | locus YLR370C, strain arc18, stronger effect = lower value 0.979 | locus YLR371W, strain rom2, stronger effect = lower value 1.01 | locus YLR384C, strain iki3, stronger effect = lower value 1.05 | locus YLR418C, strain cdc73, stronger effect = lower value 0.993 | locus YML016C, strain PPZ1, stronger effect = lower value 0.996 | locus YML032C, strain rad52, stronger effect = lower value 1.01 | locus YML120C, strain ndi1, stronger effect = lower value 1.01 | locus YML124C, strain tub3, stronger effect = lower value 1.01 | locus YMR058W, strain fet3, stronger effect = lower value 1.01 | locus YMR078C, strain ctf18, stronger effect = lower value 1.02 | locus YMR125W, strain sto1, stronger effect = lower value 0.982 | locus YMR129W, stronger effect = lower value 0.999 | locus YMR205C, strain PFK2, stronger effect = lower value 1.01 | locus YMR223W, strain ubp8, stronger effect = lower value 0.983 | locus YMR263W, strain SAP30, stronger effect = lower value 0.967 | locus YMR307W, strain GAS1, stronger effect = lower value 1.23 | locus YNL067W, strain RPL9B, stronger effect = lower value 0.959 | locus YNL071W, strain lat1, stronger effect = lower value 1.01 | locus YNL128W, strain TEP1, stronger effect = lower value 0.956 | locus YNL153C, strain GIM3, stronger effect = lower value 0.997 | locus YNL183C, strain NPR1, stronger effect = lower value 0.941 | locus YNL209W, strain ssb2, stronger effect = lower value 1.05 | locus YNL233W, strain BNI4, stronger effect = lower value 1 | locus YNL248C, strain rpa49, stronger effect = lower value 1.03 | locus YNL250W, strain rad50, stronger effect = lower value 0.998 | locus YNL271C, strain bni1, stronger effect = lower value 1.01 | locus YNL298W, strain CLA4, stronger effect = lower value 0.993 | locus YNL307C, strain MCK1, stronger effect = lower value 1.05 | locus YNL322C, strain KRE1 (second series), stronger effect = lower value 0.962 | locus YNL322C, strain KRE1, stronger effect = lower value 0.99 | locus YNR049C, strain mso1, stronger effect = lower value 0.985 | locus YNR052C, strain pop2, stronger effect = lower value 0.988 | locus YOL012C, strain htz1 1.01 | locus YOL147C, strain pex11, stronger effect = lower value 1.01 | locus YOR001W, strain rrp6, stronger effect = lower value 1.02 | locus YOR061W, strain CKA2, stronger effect = lower value 1 | locus YOR069W, strain VPS5, stronger effect = lower value 1 | locus YOR070C, strain gyp1, stronger effect = lower value 1.03 | locus YOR080W, strain dia2, stronger effect = lower value 1.03 | locus YOR083W, strain WHI5, stronger effect = lower value 1.01 | locus YOR136W, strain idh2, stronger effect = lower value 0.99 | locus YOR144C, strain elg1, stronger effect = lower value 1.01 | locus YOR184W, strain ser1, stronger effect = lower value 0.977 | locus YOR231W, strain MKK1, stronger effect = lower value 0.974 | locus YOR265W, strain rbl2, stronger effect = lower value 1.04 | locus YOR290C, strain snf2, stronger effect = lower value 0.978 | locus YOR316C, strain cot1, stronger effect = lower value 1.01 | locus YPL051W, strain arl3, stronger effect = lower value 1.01 | locus YPL055C, strain LGE1, stronger effect = lower value 1.01 | locus YPL078C, strain atp4, stronger effect = lower value 1.05 | locus YPL106C, strain sse1, stronger effect = lower value 1.08 | locus YPL240C, strain hsp82, stronger effect = lower value 1.04 | locus YPL241C, strain CIN2, stronger effect = lower value 1.01 | locus YPL256C, strain CLN2, stronger effect = lower value 0.993 | locus YPR119W, strain clb2, stronger effect = lower value 1.02 | locus YPR141C, strain kar3, stronger effect = lower value 0.993 | locus YPR163C, strain tif3, stronger effect = lower value 1.05 | locus YPR167C, strain met16, stronger effect = lower value 0.991 | strain wtn01, stronger effect = lower value 0.99
